Reference: the supplement of paper PMC8728848
This is one part of a sample in which the strongest signals are shown more often than they occur.

Key:
Assay in all cases: glycan array binding signal (z-score within array); higher = stronger binding
Settings in all cases: glycan notation: IUPAC condensed, linker removed
[1] = target: Fuc(a1-2)Gal(b1-3)GalNAc(b1-3)Gal
Method in brief: (§1)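 Negative Z-scores can be read as non-binding. The Z-score is calculated within each array and then averaged across arrays of one protein sequence at different concentrations or buffers and across linkers. Arrays, 3228 in all, were curated from the Consortium for Functional Glycomics database and kept only where the protein sequence was available.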

[2] = target: Fuc(a1-2)Gal(b1-4)GlcNAc(b1-3)Gal(b1-4)GlcNAc(b1-3)Gal(b1-4)GlcNAc
Method in brief: as §1

[3] = target: Fuc(a1-2)Gal(b1-4)GlcNAc(b1-3)GalNAc
Method in brief: as §1

[4] = target: Fuc(a1-2)Gal(b1-4)[Fuc(a1-3)]GlcNAc(b1-3)Gal(b1-4)[Fuc(a1-3)]GlcNAc
Method in brief: as §1

[5] = target: Fuc(a1-2)[Gal(a1-3)]Gal(b1-3)GalNAc
Method in brief: as §1

[6] = target: Fuc(a1-2)[Gal(a1-3)]Gal(b1-4)GlcNAc
Method in brief: as §1

[7] = target: Fuc(a1-2)[Gal(a1-3)]Gal(b1-4)GlcNAc(b1-3)[Fuc(a1-2)[Gal(a1-3)]Gal(b1-4)GlcNAc(b1-6)]GalNAc
Method in brief: as §1

[8] = target: Fuc(a1-2)[Gal(a1-3)]Gal(b1-4)[Fuc(a1-3)]GlcNAc(b1-3)GalNAc
Method in brief: as §1

[9] = target: Fuc(a1-2)[GalNAc(a1-3)]Gal(b1-4)GlcNAc
Method in brief: as §1

[10] = target: Fuc(a1-3)GlcNAc
Method in brief: as §1

[11] = target: Fuc(a1-3)[Gal(b1-4)]GlcNAc(b1-2)Man(a1-3)[Fuc(a1-3)[Gal(b1-4)]GlcNAc(b1-2)Man(a1-6)]Man(b1-4)GlcNAc(b1-4)[Fuc(a1-6)]GlcNAc
Method in brief: as §1

[12] = target: Gal(a1-2)Gal
Method in brief: as §1

[13] = target: Gal(a1-3)Gal(b1-4)Glc
Method in brief: as §1

[14] = target: Gal(a1-3)Gal(b1-4)GlcNAc
Method in brief: as §1

[15] = target: Gal(a1-3)Gal(b1-4)[Fuc(a1-3)]GlcNAc(b1-2)Man(a1-3)[Gal(a1-3)Gal(b1-4)[Fuc(a1-3)]GlcNAc(b1-2)Man(a1-6)]Man(b1-4)GlcNAc(b1-4)GlcNAc
Method in brief: as §1

[16] = target: Gal(a1-3)[Gal(a1-4)]Gal(b1-4)GlcNAc
Method in brief: as §1

[17] = target: Gal(b1-3)GlcNAc(b1-6)[Gal(b1-3)]GalNAc
Method in brief: as §1

[18] = target: Gal(b1-4)GlcNAc(b1-2)Man(a1-3)[Gal(b1-4)GlcNAc(b1-2)Man(a1-6)]Man(b1-4)GlcNAc(b1-4)[Fuc(a1-6)]GlcNAc
Method in brief: as §1

[19] = target: Gal(b1-4)GlcNAc(b1-2)Man(a1-3)[Man(a1-6)]Man(b1-4)GlcNAc(b1-4)GlcNAc
Method in brief: as §1

[20] = target: Gal(b1-4)GlcNAc(b1-2)Man(a1-6)[GlcNAc(b1-2)Man(a1-3)]Man(b1-4)GlcNAc(b1-4)GlcNAc
Method in brief: as §1

[21] = target: Gal(b1-4)GlcNAc(b1-2)[Gal(b1-4)GlcNAc(b1-4)]Man(a1-3)[GlcNAc(b1-4)][Gal(b1-4)GlcNAc(b1-2)Man(a1-6)]Man(b1-4)GlcNAc(b1-4)GlcNAc
Method in brief: as §1

[22] = target: Gal(b1-4)GlcNAc(b1-3)Gal(b1-4)GlcNAc(b1-3)Gal(b1-4)GlcNAc(b1-3)Gal(b1-4)GlcNAc(b1-3)Gal(b1-4)GlcNAc(b1-2)Man(a1-3)[Gal(b1-4)GlcNAc(b1-3)Gal(b1-4)GlcNAc(b1-3)Gal(b1-4)GlcNAc(b1-3)Gal(b1-4)GlcNAc(b1-3)Gal(b1-4)GlcNAc(b1-2)Man(a1-6)]Man(b1-4)GlcNAc(b1-4)GlcNAc
Method in brief: as §1

[23] = target: Gal(b1-4)GlcNAc(b1-3)Gal(b1-4)GlcNAc(b1-3)GalNAc
Method in brief: as §1

[24] = target: Gal(b1-4)GlcNAc(b1-3)Gal(b1-4)[Fuc(a1-3)]GlcNAc(b1-3)Gal(b1-4)[Fuc(a1-3)]GlcNAc
Method in brief: as §1

[25] = target: Gal3S(b1-4)GlcNAc
Method in brief: as §1

[26] = target: GalNAc(a1-3)GalNAc
Method in brief: as §1

[27] = target: GalNAc(b1-4)GlcNAc(b1-2)Man(a1-3)[GalNAc(b1-4)GlcNAc(b1-2)Man(a1-6)]Man(b1-4)GlcNAc(b1-4)GlcNAc
Method in brief: as §1

B1: BT3172pd (Bacteroides thetaiotaomicron) (protein)
chain: MLPLRAEHYYYKQISLKEGLPSNVRCILRDEQGFIWIGTKAGLGKFDGHQLKRYKHQANDPHSLLHNLIYQIAEDKQHNIWILTEKGIARYQQQSNNFTFPTDEEGNYITAYSFCLVPDGILFGGKDRIYKYSYKDSSLRLLQYFNANSFKITALSVWDSKTLLCCSRWTGLYLVDLQTGEHRRPPFDCGPEITSMITDSKNRIWIAPYSGGLRCYSRDGKLSASYTTHNSSLSNDIVLSLAEREEQLWIGTDGGGINILHPETGEISQLEYIPGRENYSLPANSILCLHNDYNNNVWAGSTCNGLISIREVSMKTYTDVVPGNDRGLSNGTVRSLYRQSPDSIWIGTDGGGINLFSPHTEKFTHYSSTWGDKVAFISGFTPGKLLISLFSKGVFVFNPATGEKQPFTIIDKETTTRLCNRGKSVNLYQNTPNTVLFLGDHIYQYHLKEKKFSTITEEEGKDIVGTLVPFDHQENLTYINDIKHIYELDDQTSRLKTVFECYTDTVISSVSHDEQGHFWIGSNFGLIHYDPVLKSRTLVPTNLFTEINMVLCDQKGKVWIGVDNMLFAYFIKEQKFVLFGESNGAIQNEYLPNARLVNEQGDAYIGGVKGMLRIDGQLLLNTSEMPELQLLDITINGESANHEWYNHPAKISVPWNSNISIRIMSREEDIFRQKIYRYQIEGLNNEYTESYNPELVIRSLLPGSYRIMASCTAKDGSWIPDQQVLELTVLPPWYRTHHHHHH
**Q.** Which “glycan array binding signal (z-score)” value [1] does the source give for B1 here?
**A.** -1.16

**Q.** And the “glycan array binding signal (z-score)” value [2]?
**A.** -0.03

**Q.** And the “glycan array binding signal (z-score)” value [3]?
**A.** -0.024

**Q.** And the “glycan array binding signal (z-score)” value [4]?
**A.** -0.649

**Q.** What about the “glycan array binding signal (z-score)” value [5] of the same binder?
**A.** 0.258

**Q.** What about the “glycan array binding signal (z-score)” value [6] of the same binder?
**A.** -0.52

**Q.** And the “glycan array binding signal (z-score)” value [7]?
**A.** 5.41

**Q.** What about the “glycan array binding signal (z-score)” value [8] of the same binder?
**A.** -0.194

**Q.** And the “glycan array binding signal (z-score)” value [9]?
**A.** -0.511

**Q.** What about the “glycan array binding signal (z-score)” value [10] of the same binder?
**A.** -0.076

**Q.** What about the “glycan array binding signal (z-score)” value [11] of the same binder?
**A.** 2.04

**Q.** What about the “glycan array binding signal (z-score)” value [12] of the same binder?
**A.** -0.237

**Q.** What about the “glycan array binding signal (z-score)” value [13] of the same binder?
**A.** -0.327

**Q.** What about the “glycan array binding signal (z-score)” value [14] of the same binder?
**A.** -0.339

**Q.** And the “glycan array binding signal (z-score)” value [15]?
**A.** 2.4

**Q.** What about the “glycan array binding signal (z-score)” value [16] of the same binder?
**A.** 2.39

**Q.** What about the “glycan array binding signal (z-score)” value [17] of the same binder?
**A.** -0.299

**Q.** What about the “glycan array binding signal (z-score)” value [18] of the same binder?
**A.** -0.075

**Q.** And the “glycan array binding signal (z-score)” value [19]?
**A.** -0.349

**Q.** And the “glycan array binding signal (z-score)” value [20]?
**A.** 0.924

**Q.** And the “glycan array binding signal (z-score)” value [21]?
**A.** -0.47

**Q.** And the “glycan array binding signal (z-score)” value [22]?
**A.** 5.07

**Q.** And the “glycan array binding signal (z-score)” value [23]?
**A.** -0.264

**Q.** And the “glycan array binding signal (z-score)” value [24]?
**A.** -0.565

**Q.** And the “glycan array binding signal (z-score)” value [25]?
**A.** 0.279

**Q.** What about the “glycan array binding signal (z-score)” value [26] of the same binder?
**A.** -0.288

**Q.** And the “glycan array binding signal (z-score)” value [27]?
**A.** -0.134
